# Results as given in ChEMBL document CHEMBL3988442, “University of Dundee, Small-Polar-MMV Screening Library” (2021).
# For some of these results: Potency and affinity values are given separately.
# Key:
# Set-up in all cases: scale not given: direction of the effect not stated beside the values
# [1] = molecular target: Protein translocase subunit SecA (Escherichia coli (strain K12)) (UniProt P10408); assay: Assay to Identify E. coli SecA ATPase Inhibitors; format: functional; conditions: 30 µM
# Sequence of Protein translocase subunit SecA (Escherichia coli (strain K12)) (P10408 whole entry): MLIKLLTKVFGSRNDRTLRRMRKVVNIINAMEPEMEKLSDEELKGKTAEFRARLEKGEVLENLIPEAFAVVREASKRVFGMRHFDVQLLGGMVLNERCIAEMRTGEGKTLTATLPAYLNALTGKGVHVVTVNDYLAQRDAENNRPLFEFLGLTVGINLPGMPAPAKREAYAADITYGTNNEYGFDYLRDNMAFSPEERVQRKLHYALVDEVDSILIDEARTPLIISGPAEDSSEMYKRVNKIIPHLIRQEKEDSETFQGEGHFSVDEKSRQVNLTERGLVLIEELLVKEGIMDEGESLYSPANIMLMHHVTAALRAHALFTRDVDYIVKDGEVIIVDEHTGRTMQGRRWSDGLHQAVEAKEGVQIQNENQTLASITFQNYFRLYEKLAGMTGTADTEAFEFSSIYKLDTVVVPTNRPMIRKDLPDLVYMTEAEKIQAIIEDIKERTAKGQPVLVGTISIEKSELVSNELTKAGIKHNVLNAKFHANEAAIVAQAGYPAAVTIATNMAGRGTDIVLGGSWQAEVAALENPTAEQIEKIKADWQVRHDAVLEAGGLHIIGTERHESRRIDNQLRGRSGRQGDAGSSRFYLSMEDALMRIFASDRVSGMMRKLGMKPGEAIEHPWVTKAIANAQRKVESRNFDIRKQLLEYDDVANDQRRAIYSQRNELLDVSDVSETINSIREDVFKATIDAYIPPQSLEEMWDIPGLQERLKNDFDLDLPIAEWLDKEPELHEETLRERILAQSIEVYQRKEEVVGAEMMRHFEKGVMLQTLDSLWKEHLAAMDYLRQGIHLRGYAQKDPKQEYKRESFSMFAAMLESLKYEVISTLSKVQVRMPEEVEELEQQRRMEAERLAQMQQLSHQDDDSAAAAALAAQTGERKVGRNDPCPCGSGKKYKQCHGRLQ
# [2] = molecular target: T1, Ubiquitin-activating enzyme e1, putative (Leishmania donovani (strain BPK282A1)) (UniProt E9BSI1); assay: Leishmania donovani Ubiquitin Activating Enzyme (LdE1); format: functional; conditions: 30 µM
# T1 sequence (whole entry): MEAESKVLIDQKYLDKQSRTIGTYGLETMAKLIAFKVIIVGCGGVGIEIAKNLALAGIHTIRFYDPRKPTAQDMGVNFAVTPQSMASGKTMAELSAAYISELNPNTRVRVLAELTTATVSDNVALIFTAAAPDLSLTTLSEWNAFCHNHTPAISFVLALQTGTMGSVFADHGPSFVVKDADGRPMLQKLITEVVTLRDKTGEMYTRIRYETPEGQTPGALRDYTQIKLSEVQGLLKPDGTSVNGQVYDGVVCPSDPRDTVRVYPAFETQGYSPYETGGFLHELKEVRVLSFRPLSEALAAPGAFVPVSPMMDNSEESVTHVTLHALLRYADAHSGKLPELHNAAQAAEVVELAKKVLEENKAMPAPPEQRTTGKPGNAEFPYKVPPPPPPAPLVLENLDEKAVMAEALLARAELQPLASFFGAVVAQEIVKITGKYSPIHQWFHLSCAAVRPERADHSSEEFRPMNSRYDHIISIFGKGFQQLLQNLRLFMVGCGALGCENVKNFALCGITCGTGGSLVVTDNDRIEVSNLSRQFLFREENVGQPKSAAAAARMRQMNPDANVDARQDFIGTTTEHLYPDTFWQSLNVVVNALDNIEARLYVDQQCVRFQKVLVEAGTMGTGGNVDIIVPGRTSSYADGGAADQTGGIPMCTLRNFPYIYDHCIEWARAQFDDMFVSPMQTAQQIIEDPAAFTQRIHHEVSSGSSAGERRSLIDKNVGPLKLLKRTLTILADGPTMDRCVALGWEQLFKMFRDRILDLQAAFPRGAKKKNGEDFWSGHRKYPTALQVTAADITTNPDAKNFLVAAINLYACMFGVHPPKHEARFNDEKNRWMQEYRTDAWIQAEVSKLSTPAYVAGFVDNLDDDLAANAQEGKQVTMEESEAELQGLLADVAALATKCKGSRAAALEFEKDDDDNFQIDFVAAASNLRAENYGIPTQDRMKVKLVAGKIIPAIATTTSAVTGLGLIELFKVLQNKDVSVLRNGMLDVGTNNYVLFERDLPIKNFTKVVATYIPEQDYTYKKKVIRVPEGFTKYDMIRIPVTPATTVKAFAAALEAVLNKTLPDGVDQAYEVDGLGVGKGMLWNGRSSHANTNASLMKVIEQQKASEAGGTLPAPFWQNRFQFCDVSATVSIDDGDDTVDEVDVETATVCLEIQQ
# [3] = molecular target: AMP-activated protein kinase, AMPK (Homo sapiens) (UniProt P54646+O43741+P54619+Q9UGJ0+Q9Y478+Q13131+Q9UGI9); assay: AMP-dependent Kinase enzyme assay. An in vitro enzyme assay that detects ADP turnover that is directly proportional to AMPK activity. This uses naive AMPK that is activated during the assay with MK-8722; format: functional; conditions: 30 µM
# [4] = molecular target: Sialic acid-binding Ig-like lectin 9 (Homo sapiens) (UniProt Q9Y336); assay: Hs-Siglec9 ALPHAscreen SOP 20170721; conditions: 10 µM
# Sequence of Sialic acid-binding Ig-like lectin 9 (Homo sapiens) (Q9Y336 whole entry): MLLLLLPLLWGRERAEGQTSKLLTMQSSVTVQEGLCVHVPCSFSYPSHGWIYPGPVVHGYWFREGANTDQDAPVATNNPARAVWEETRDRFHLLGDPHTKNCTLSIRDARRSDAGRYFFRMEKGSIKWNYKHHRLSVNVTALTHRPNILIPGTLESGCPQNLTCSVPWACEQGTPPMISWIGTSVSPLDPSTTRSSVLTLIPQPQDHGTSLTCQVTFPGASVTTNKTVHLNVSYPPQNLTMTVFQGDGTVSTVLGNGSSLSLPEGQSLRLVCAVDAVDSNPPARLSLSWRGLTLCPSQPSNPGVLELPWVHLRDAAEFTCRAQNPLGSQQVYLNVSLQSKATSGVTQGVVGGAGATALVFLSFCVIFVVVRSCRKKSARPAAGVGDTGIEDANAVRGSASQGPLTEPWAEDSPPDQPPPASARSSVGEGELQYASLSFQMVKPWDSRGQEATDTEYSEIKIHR
# Trypanosoma cruzi = assay: Trypanosoma cruzi phosphomannomutase and mannose-1-phosphate guanylyltransferase assay; format: functional; conditions: 10 µM
# [5] = molecular target: T2, Arginase-2, mitochondrial (Homo sapiens) (UniProt P78540); assay: in vitro enzyme assay to detect the production of urea directly proportional to the activity of Arginase II; format: functional; conditions: 33.3 µM; note: in the data most compounds retested in dose-response had high values
# T2 sequence (whole entry): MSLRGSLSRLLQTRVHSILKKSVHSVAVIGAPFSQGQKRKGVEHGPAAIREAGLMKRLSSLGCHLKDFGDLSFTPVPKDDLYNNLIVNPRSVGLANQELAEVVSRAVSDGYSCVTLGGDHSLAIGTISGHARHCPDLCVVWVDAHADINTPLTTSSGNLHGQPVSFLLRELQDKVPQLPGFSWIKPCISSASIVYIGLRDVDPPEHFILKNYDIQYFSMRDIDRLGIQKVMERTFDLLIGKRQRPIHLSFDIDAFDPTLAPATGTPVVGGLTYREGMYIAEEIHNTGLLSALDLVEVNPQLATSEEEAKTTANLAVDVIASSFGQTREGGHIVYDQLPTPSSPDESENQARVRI
# [6] = molecular target: T3, Proteasome subunit beta (Trypanosoma cruzi) (UniProt O96673); assay: Trypanosoma cruzi proteasome chymotrypsin-like activity (TcProtChymo) assay.; note: in the data most compounds retested in dose-response had high values; format: functional; conditions: 9.37 µM
# T3 sequence (whole entry): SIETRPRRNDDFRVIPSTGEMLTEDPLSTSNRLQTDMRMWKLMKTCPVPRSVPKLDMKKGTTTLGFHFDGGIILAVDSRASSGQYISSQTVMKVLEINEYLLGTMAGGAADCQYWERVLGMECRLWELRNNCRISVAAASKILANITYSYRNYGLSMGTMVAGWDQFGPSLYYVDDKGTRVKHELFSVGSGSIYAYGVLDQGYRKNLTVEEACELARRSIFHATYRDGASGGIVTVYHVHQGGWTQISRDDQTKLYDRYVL
# Homo sapiens = species on record: Homo sapiens; assay: To identify inhibition of the IFN signalling (Jak-Stat) pathway via expression of an eGFP reporter gene under the control of an IFN-stimulated response element (ISRE) containing MxA promoter.; format: functional; conditions: 30 µM
# [7] = molecular target: T4, Tyrosyl-tRNA synthetase, putative (Trypanosoma cruzi (strain CL Brener)) (UniProt Q4DSP6); assay: Trypanosoma cruzi tyrosyl tRNA synthetase (TcYRS) _High Tyrosine SOP; format: functional; conditions: 30 µM; note: in the data most compounds retested in dose-response had high values
# T4 sequence (whole entry): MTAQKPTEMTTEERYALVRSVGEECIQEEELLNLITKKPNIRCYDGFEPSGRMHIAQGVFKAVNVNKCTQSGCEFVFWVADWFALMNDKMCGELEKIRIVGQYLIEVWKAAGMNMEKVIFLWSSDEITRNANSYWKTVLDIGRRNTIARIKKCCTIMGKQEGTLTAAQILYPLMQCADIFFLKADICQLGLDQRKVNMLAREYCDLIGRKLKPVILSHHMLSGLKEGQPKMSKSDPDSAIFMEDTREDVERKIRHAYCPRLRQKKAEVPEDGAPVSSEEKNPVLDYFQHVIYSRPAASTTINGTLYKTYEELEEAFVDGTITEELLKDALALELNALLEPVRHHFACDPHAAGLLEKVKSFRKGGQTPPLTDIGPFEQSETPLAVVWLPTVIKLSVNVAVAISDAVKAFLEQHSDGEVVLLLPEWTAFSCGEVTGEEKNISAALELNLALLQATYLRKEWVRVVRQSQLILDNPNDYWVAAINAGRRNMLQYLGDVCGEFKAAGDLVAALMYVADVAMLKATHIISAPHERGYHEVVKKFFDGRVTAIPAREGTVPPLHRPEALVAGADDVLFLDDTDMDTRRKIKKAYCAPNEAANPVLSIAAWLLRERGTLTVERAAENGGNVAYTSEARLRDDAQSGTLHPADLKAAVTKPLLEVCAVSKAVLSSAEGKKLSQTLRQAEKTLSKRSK
# [8] = molecular target: T4, Tyrosyl-tRNA synthetase, putative (Trypanosoma cruzi (strain CL Brener)); assay: Trypanosoma cruzi tyrosyl tRNA synthetase (TcYRS) SOP; format: functional; conditions: 30 µM
# [9] = molecular target: Chromo domain-containing protein 1 (Saccharomyces cerevisiae (strain ATCC 204508 / S288c) (Baker's yeast)) (UniProt P32657); assay: ScCHD-1 Enzyme Inhibition Assay; format: functional; conditions: 30 µM; note: in the data most compounds retested in dose-response had high values
# Sequence of Chromo domain-containing protein 1 (Saccharomyces cerevisiae (strain ATCC 204508 / S288c) (Baker's yeast)) (P32657 whole entry, the tested form may be a part): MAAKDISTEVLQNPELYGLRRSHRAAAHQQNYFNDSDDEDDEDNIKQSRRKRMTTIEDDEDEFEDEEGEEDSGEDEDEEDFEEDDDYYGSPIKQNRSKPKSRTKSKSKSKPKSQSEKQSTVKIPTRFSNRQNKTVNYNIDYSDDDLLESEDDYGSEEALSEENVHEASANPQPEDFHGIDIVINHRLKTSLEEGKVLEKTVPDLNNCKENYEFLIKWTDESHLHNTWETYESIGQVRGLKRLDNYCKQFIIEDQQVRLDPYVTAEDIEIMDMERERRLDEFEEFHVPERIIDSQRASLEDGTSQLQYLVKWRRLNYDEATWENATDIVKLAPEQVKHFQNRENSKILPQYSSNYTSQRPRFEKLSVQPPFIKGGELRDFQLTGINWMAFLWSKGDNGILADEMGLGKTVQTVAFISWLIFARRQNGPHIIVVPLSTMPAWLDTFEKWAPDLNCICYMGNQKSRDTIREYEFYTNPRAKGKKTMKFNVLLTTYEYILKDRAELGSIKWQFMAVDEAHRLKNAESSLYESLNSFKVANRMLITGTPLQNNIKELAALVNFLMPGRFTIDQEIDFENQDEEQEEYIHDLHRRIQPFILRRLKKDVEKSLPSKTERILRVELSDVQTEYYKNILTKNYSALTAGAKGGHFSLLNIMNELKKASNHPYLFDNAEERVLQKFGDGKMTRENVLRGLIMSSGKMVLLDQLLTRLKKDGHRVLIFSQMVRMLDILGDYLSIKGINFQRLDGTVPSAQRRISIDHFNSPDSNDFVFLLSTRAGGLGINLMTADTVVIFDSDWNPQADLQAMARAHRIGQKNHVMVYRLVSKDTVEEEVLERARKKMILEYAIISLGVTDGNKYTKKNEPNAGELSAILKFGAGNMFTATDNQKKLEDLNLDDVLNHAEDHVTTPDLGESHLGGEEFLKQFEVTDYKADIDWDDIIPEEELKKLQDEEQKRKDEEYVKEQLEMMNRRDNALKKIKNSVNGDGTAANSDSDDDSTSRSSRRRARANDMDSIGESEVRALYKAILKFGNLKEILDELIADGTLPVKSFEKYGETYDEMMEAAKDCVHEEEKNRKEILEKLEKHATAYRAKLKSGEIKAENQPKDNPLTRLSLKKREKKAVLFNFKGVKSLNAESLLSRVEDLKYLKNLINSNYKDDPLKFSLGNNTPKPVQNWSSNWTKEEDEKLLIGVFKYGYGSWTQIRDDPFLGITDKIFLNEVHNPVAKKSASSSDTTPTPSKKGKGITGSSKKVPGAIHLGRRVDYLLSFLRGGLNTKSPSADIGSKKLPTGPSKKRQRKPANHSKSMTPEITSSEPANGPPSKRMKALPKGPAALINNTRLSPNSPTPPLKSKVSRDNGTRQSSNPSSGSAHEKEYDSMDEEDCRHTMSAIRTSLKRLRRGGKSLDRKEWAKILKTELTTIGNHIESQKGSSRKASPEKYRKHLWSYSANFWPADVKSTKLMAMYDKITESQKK
Compound,Percent Effect [1] [%],Percent Effect [2] [%],Percent Effect [3] [%],Percent Effect [4] [%],Percent Effect (Trypanosoma cruzi) [%],Percent Effect [5] [%],Percent Effect [6] [%],Percent Effect (Homo sapiens) [%],Percent Effect [7] [%],Percent Effect [8] [%],Percent Effect [9] [%]
CN1CCN(Cc2ccccc2CNC(=O)c2ccc(Br)cc2)CC1,-4.93,8.11,-2.99,8.77,0.0978,1.24,5.92,-4.85,3.23,16.1,-1.46
COc1c(CNCc2ccc(CN(C)C)cc2)c(C)nn1C,3.12,-1.27,3.93,0.303,3.79,4.95,9.26,-11.7,-3.12,2.53,-2.72
CN(Cc1ccc(F)cc1)CC1(O)CCN(C(=O)c2cccn2C)C1 (stereo unspecified),-6.43,13.3,2.06,5.19,3.15,-4.43,0.969,3,6.38,8.97,-9.32
CN(C)Cc1nnc(C2CCN(c3nccc(N)n3)CC2)n1C1CC1,-4.19,1.39,-3.33,-0.797,1.26,0.442,8.42,-31.4,5.26,5.13,-3.78
N#Cc1cn(C2CC2)c(=O)n(CC(O)c2ccc(OC(F)F)cc2)c1=O (stereo unspecified),-5.26,15.8,-4.7,7.1,6.01,0,11.2,3.44,0.49,17.1,-12.4
CS(=O)(=O)N1CCOC2(CCCN(c3cnccn3)C2)C1 (stereo unspecified),-3.81,0,-1.28,-4.89,-2.83,1.74,6.09,1.81,1.07,1.24,0.866
O=C(COCc1ccccc1)N1CCCC(n2cncn2)C1 (stereo unspecified),-4.9,16.2,-5.92,0.0525,1.79,-2.4,7.57,11.4,6.4,18.5,-4.59
CCN(Cc1ccco1)C(=O)NCc1nnc2n1CCC2,-1.4,10.8,-2.71,1.38,-1.35,3.81,20.5,0.671,6.88,14.6,-1.97
CN(Cc1ccco1)[C@@H]1CN(C(=O)c2ccnnc2)C[C@@H]2CCCO[C@@H]21,-2.86,2.74,-3.12,2.33,4.76,2.4,0.77,-17.3,2.08,8.64,1.23
CCNC(=O)c1nc2c(s1)CCCN2S(C)(=O)=O,-5.43,24,-3.85,-4.95,0.772,-56.8,5.81,22.1,-6.25,15,-18.4
O=S(=O)(c1ccccc1)N1CCN(CCn2ccnc2)CC1,-6.59,2.74,-6.09,-6.85,0.979,3.64,7.28,6.13,6.45,7.5,-3.52
